Source: PubChem BioAssay
Rows were chosen to be rich in hits. Some 8% of all compounds tested hit in one or more screens of this group.
MCF10A rerep: DNA re-replication induction in MCF 10a cells; MCF 10A DNA re-replication, Hoechst nuclear intensity, 48 h; Potency, µM (top dose mostly 46.1 µM), without a hit: at the highest dose activity, positive = re-replication, most hits filed as activators; hit rate 2.9% among 350,000; AID 624296; also: % of control where 0% means no effect; nearly all actives have a fitted effect of over 50% in size
KB-3-1 cytotox: kills parental KB-3-1 adenocarcinoma cells. Potency, µM (titrated, usually from 46.1 µM), most hits filed as cytotoxic. hit rate 1.4% among 400,000. AID 1347075. KB-3-1 viability, CellTiter-Glo ATP luminescence, 72 h; also: % is scaled to controls: 0 for no effect and ±100 for the full control effect; nearly all actives have a fitted effect of over 60% in size
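Here the drug-naive KB-3-1 line serves as comparator for MDR sub-line selectivity; cells received compound titrations, 72 h at 37 °C, then CellTiter-Glo readout.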
HT1080-NT tox: kills 2HG-producing HT-1080-NT fibrosarcoma cells | hit rate 1.6% among 360,000 | Potency, µM (highest dose often 46.1 µM), for inactives: at the highest dose activity, negative = less viability, hits mostly cytotoxic | HT-1080-NT fibrosarcoma viability, CellTiter-Glo ATP luminescence, 48 h;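 also: NT is the 2HG producing partner of a matched IDH1 knockdown line; 0% = DMSO-treated cells and -100% = media-only wells without cells; nearly all actives have a fitted effect of over 55% in size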
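Fibrosarcoma NT cells, 750 per well in 5% FBS RPMI, were exposed to compound for 48 hours. Viability: CellTiter-Glo luminescence.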
SW480 rereplic: inducers of DNA re-replication in SW480 colon cancer cells; SW480 DNA re-replication, Hoechst DNA content imaging, 48 h; Potency, µM (series often up to 46.1 µM), without a hit: top-dose re-replication activation, usual class: activators; hit rate 1.8% among 340,000; AID 624297; also: % of control where 0% means no effect; nearly all actives have a fitted effect of over 55% in size
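SW480 cells exposed to compounds for 48 hr at 37 C, 5% CO2, then Hoechst-stained 40 min. Nuclear DNA content imaged by fluorescence scanning (405 nm excitation, 500-530 nm emission); re-replication scored as increased high-intensity nuclei.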
KB-V1 MDR tox: kills drug-selected multidrug resistant KB-V1 cells; KB-V1 MDR cells viability, CellTiter-Glo, 72 h; Potency, µM (highest dose often 46.1 µM), most hits filed as cytotoxic; hit rate 3.4% among 400,000; AID 1347076; also: % is scaled to controls: 0 for no effect and ±100 for the full control effect; nearly all actives have a fitted effect of over 60% in size
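Compound-treated KB-V1 multidrug-resistant cells, 72 h, 37 degrees C; viability by CellTiter-Glo. Fitted qHTS curves give the values.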
HT1080 IDH1KD tx: toxicity to HT-1080 IDH1 knockdown cells (counter line); AID 686971; HT-1080 IDH1 knockdown viability, ATP luminescence, 48 h; hit rate 2% among 360,000; Potency, µM (highest dose often 46.1 µM), inactives show top-dose activity, negative = toxicity, usual class: cytotoxic;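 also: 0% = DMSO wells and -100% = cell-free medium wells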
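Luminescent ATP read-out (CellTiter-Glo, 10 min at room temperature) after 48 h compound exposure at 37 °C gave viability of IDH1-knockdown HT-1080 cells. Activity was normalised to DMSO and cell-free wells, then fitted as concentration-response curves.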
Active calls of the source: *; i = inactive; ? = inconclusive; . = not tested or not shown; ! = a repeat was not active; [ ] = dose if it differs, or a comment. Calls follow the shape of the dose curve; as a rule, active = well fitted curve in the direction sought with a large enough effect; inconclusive = small, poorly fitted or top-dose-only effect, or another doubt; inactive = no such curve, though single readings can be large; an effect the other way counts as inactive or inconclusive. Potency is read from the fitted curve at half-maximal effect.

SMILES	MCF10A rerep	KB-3-1 cytotox	HT1080-NT tox	SW480 rereplic	KB-V1 MDR tox	HT1080 IDH1KD tx
FC(F)(F)c1nnc(-c2ccccc2)nc1N1CCCC1	-2.8%	i	1.4%	-3.5%	i	-0.4%
COc1cccc(N(C(=O)c2ccco2)c2nc(-c3sc(NC(=O)c4ccco4)nc3C)cs2)c1	?	5.8µM*	-15.4%	?	i	-23.6%
COc1ccccc1-c1cc(C(=O)N/N=C/c2cccs2)c2ccccc2n1	14.1µM*	?	-28.2%	6.9%	i	?
Cc1cc(=O)n2nc(N(C)CC(=O)NCc3ccccc3C)sc2n1	.	i	.	.	i	.
Cc1cc([N+](=O)[O-])ccc1NC(=O)/C=C/c1cccs1	-62.3%	?	3.0%	-94.2%	8.2µM*	7.7%
CCCCNC(=O)c1ccc2nc(-c3cccs3)c(-c3cccs3)nc2c1	.	i	.	.	i	.
COc1cccc(-c2nnc(NC(=O)c3ccco3)s2)c1	-4.2%	i	16.5%	-5.6%	i	13.4%
COc1cccc(NC(=O)C2CCCN(S(=O)(=O)c3ccc4[nH]c(=O)ccc4c3)C2)c1 (centres undefined)	.	i	.	.	?	.
CCC(c1nnnn1-c1ccc2c(c1)OCCO2)N1CCN(c2cccc(C)c2C)CC1 (centres undefined)	.	?	?	.	i	?
COc1cc2oc3ccc(C#Cc4ccccn4)cc3c(=O)c2cc1OC	20.6µM*	i	11.1%	?	?	-0.9%
COc1ccccc1-n1c(=S)sc2c(=O)n(Cc3ccco3)c(SC)nc21	7.5%	i	-5.4%	7.2%	14.6µM*	-1.1%
Cc1ccc(-n2nc3c(N4CCC(C(=O)NC5CCCCC5)CC4)nnc(C)c3c2C)cc1	.	i	.	.	i	.
CS(=O)c1ccccc1-c1nc(-c2ccc([N+](=O)[O-])cc2)no1 (centres undefined)	3.2%	?	17.2%	-5.5%	8.2µM*	13.2%
FC(F)(F)c1nnc(-c2ccccc2)nc1Sc1ccc(Cl)cc1	5.8µM*	?	?	?	?	?
COc1ccc(C2Nc3ccccc3C(=O)N2O)cc1OC (centres undefined)	-1.1%	i	1.1%	?	14.6µM*	10.0%
COc1c(Cl)cc(C(=O)N(Cc2ccc(C)o2)C2CCS(=O)(=O)C2)cc1Cl (centres undefined)	.	i	.	.	i	.
CCCCCCCCC[n+]1cccc2c3ccccc3ccc21	?	?	7.31µM*	?	?	10.3µM*
Cn1cc([N+](=O)[O-])c(C(=O)Nc2ccn(Cc3c(F)c(F)cc(F)c3F)n2)n1	?	i	7.08µM*	?	?	6.31µM*
C[C@@]12C(=O)Nc3ccc(Br)cc3C(=O)N1[C@H]1c3cc(Br)ccc3OC[C@@H]1[C@@H]2c1ccccc1	-87.8%	i	?	?	i	-17.9%
O=C(O)CN1C(=O)/C(=C\c2cc(Br)ccc2OCc2ccccc2Cl)SC1=S	?	i	-8.2%	-7.8%	i	-16.2%
COc1ccc(-c2noc(-c3ccccc3C(=O)Nc3cccnc3)n2)cc1OC	2.6%	i	-2.4%	-1.4%	i	1.4%
CCc1ccc(CCC(=O)Nc2ncc(Cc3ccccc3Cl)s2)o1	1.64µM*	?	6.51µM*	4.61µM*	i	4.61µM*
Cc1cc(Br)ccc1OCCCCNCCO	6.8%	i	-15.1%	-1.1%	i	-20.6%
Cc1oc(=O)c(NC(=O)c2ccc(Cl)cc2)cc1C(=O)c1ccccc1	8.2µM*	?	?	?	i	?
COc1ccc(N(CC(=O)NCc2cccc(OC)c2)S(=O)(=O)c2c(C)noc2C)cc1	12.0%	i	5.3%	1.7%	13µM*	2.2%
SMILES	MCF10A rerep	KB-3-1 cytotox	HT1080-NT tox	SW480 rereplic	KB-V1 MDR tox	HT1080 IDH1KD tx
O=C(CSc1nc2ccccc2nc1N1CCOCC1)N1CCN(c2ccccc2)CC1	-1.7%	?	-27.4%	-5.2%	i	-9.8%
COc1ccccc1-c1noc(-c2ccc(NCc3cccnc3)c([N+](=O)[O-])c2)n1	.	i	.	.	i	.
Cc1cccc(C)c1OCC(=O)Nc1ccc2c(c1)OCCO2	14.6µM*	23.1µM*	-11.4%	80.1%	?	-7.2%
O=C(CCCCCCCCC(=O)N1CCCCC1)N1CCCCC1	17.7%	?	7.9%	?	2.31µM*	2.5%
CCOC(=O)c1cc2c(=O)n3ccccc3nc2n(CCCOC)c1=NC(=O)c1cc2ccccc2o1	.	i	.	.	i	.
CCOC(=O)c1cc(S(=O)(=O)Nc2ccc(Br)c(C)c2)[nH]n1	.	i	.	.	i	.
COc1ccccc1NC(=O)c1nc[nH]c1C(=O)Nc1ccccc1OC	7.3%	i	8.7%	7.3%	i	0.2%
CSc1ccc(S(=O)(=O)Nc2ccc3c(c2)NC(=O)CC3)cc1	23.9%	i	-28.3%	2.9%	i	16.4µM*
CS(=O)(=O)c1ccc(Nc2nc(C(N)Cc3ccc(F)cc3)cs2)cc1 (centres undefined)	.	i	-29.9%	.	i	-28.5%
O=C(Nc1ccn(Cc2ccccc2)n1)c1cccc(Cn2cc([N+](=O)[O-])cn2)c1	7.5%	?	-4.0%	-18.7%	i	3.3%
CCCCCCCCCC[n+]1cccc2cc(Br)ccc21	.	1.3µM*	.	.	?	.
CCN(CC)S(=O)(=O)c1ccc(C(=O)OCC(=O)N2CCOCC2)cc1	-1.6%	i	-6.4%	-4.7%	i	1.1%
Cc1cccc(NC(=O)C(=O)NCC(c2cccnc2)N2CCc3ccccc3C2)c1C (centres undefined)	.	?	.	.	i	.
CCSc1ccccc1C(=O)Nc1nc2ccccc2c(=O)[nH]1	21.2%	i	-13.8%	?	18.4µM*	?
COc1ccc(-c2nn(-c3ccccc3)cc2/C=N/N=C(N)N)cc1OC	?	?	-11.9%	?	i	?
O=C1c2ccccc2C(=O)c2[nH]c(=O)[nH]c21	?	5.17µM*	9.2µM*	1.3µM*	10.3µM*	6.51µM*
CCOC(=O)c1ccc(NC(=O)CC2C(=O)N(c3ccc(F)cc3)C(=O)N2CCC(C)C)cc1 (centres undefined)	?	20.6µM*	5.5%[9.24 µM]	17.7%	?	?
COc1ccc(NC(=O)COc2ccc(/C=C/c3cc[n+](C)cc3)cc2OC)cc1	?	?	-2.5%	8.2µM*	i	7.0%
COc1ccc(C(NC(=O)c2ccco2)c2ccc(OC)c(OC)c2)cc1 (centres undefined)	25.9%	i	2.3%	0.3%	i	-4.1%
